Laboratory results: PubChem BioAssay
The list shows a part of the results. Values without a mark were called inactive. The source made the active and inactive calls.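 How the source made its calls, unless noted: active means mean inhibition above about 50% in the one-dose retest (limit read from the data); inactive means the rest.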

How the values were obtained:
[1] = target: Sentrin-specific protease 8 (Homo sapiens) (UniProt Q96LD8); test: SENP8 protease inhibitors, retest, confirmation, biochemical, luminescence, single concentration (AID 488912;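 active means mean inhibition across replicates above about 50%, limit read from the data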); details: Recombinant SENP8, Z-RLRGG-aminoluciferin luminescence, 60 min; at 12.5 µM; active compounds read high
Chain of Sentrin-specific protease 8 (Homo sapiens) (Q96LD8 whole entry, looked up): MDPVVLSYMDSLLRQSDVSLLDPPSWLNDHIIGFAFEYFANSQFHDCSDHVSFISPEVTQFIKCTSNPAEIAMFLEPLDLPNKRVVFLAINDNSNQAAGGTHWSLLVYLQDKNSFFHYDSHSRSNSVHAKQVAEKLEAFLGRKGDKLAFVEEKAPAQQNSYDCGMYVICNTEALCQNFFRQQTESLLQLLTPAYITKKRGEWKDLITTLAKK

[2] = target: Sentrin-specific protease 6 (Homo sapiens) (UniProt Q9GZR1); test: SENP6 protease inhibitors, confirmation, biochemical, luminescence, single concentration (AID 488915); details: recombinant SENP6, Z-RLRGG-aminoluciferin luminescence; at 12.5 µM; active compounds read high
Chain of Sentrin-specific protease 6 (Homo sapiens) (Q9GZR1 628-1112 limits assumed): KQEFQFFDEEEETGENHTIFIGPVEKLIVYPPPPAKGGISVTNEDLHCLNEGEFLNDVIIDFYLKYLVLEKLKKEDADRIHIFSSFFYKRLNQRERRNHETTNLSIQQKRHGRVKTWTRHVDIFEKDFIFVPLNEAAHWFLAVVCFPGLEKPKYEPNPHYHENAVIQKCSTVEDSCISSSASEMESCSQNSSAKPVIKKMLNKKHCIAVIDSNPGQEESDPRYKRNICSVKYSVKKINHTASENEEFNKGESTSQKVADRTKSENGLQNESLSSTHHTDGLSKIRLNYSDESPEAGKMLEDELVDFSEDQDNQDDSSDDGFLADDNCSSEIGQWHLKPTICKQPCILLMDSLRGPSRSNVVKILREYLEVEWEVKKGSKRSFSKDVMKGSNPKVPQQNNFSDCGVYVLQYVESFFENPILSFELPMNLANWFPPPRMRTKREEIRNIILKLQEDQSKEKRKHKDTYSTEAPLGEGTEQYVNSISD

[3] = target: Sentrin-specific protease 7 (Homo sapiens) (UniProt Q9BQF6); test: SENP7 protease inhibitors, retest, confirmation, biochemical, luminescence, single concentration (AID 488917); details: recombinant SENP7, Z-RLRGG-aminoluciferin luminescence, 40 min; at 12.5 µM; active compounds read high
Chain of Sentrin-specific protease 7 (Homo sapiens) (Q9BQF6 706-1050 limits assumed): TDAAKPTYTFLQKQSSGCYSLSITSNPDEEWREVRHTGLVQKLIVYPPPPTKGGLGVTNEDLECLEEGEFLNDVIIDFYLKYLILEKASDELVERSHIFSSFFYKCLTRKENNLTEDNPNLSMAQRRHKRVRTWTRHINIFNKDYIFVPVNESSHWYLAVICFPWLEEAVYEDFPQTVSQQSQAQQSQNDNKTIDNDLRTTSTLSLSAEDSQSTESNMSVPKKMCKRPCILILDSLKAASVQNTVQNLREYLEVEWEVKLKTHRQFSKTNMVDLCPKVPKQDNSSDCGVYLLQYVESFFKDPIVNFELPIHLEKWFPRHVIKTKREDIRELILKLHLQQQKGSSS

Caspase-3 (Homo sapiens) = Caspase-3 (Homo sapiens) (UniProt P42574); test: caspase-3 protease inhibitors, confirmation, selectivity assay for SENP inhibitor project, biochemical, single concentration (AID 488918;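 active means mean inhibition above about 50%, limit read from the data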;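 further: plate controls were enzyme with DMSO for no effect and wells without caspase-3 for full effect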); details: purified caspase-3, Z-DEVD-aminoluciferin luminescence, 60 min; at 12.5 µM; active compounds read high
Chain of Caspase-3 (Homo sapiens) (P42574 28-227 limits assumed): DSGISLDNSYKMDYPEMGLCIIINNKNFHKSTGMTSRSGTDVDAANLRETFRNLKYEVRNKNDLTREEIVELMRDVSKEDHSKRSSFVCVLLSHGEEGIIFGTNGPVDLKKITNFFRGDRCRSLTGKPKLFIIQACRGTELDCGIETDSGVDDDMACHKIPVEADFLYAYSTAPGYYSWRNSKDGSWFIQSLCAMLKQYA

[4] = luciferase luminescence interference by compounds, confirmation, artefact control for SENP inhibitor project, biochemical, single concentration, SENP8 reaction pre-completed (AID 488919;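 active means mean inhibition above about 50% when retested at one dose, limit read from the data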;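 further: plate controls were DMSO wells with completed reaction for no effect and substrate without enzyme for full effect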); details: Pre-incubated SENP8/Z-RLRGG-aminoluciferin, at 12.5 µM, active compounds read high

Cc1cc(NC(=O)Nc2ccccc2[N+](=O)[O-])no1
inhibition [1]: 46%
inhibition [2]: 40.1%
inhibition [3]: 77.2% (active)
inhibition (Caspase-3 (Homo sapiens)): 70.8% (active)
inhibition [4]: 41.3%

O=C(Nc1ccc2c(c1)CCC2)c1cccc(S(=O)(=O)Nc2ccccc2Cl)c1
inhibition [1]: 44%
inhibition [2]: 40.3%
inhibition [3]: 50.8% (active)
inhibition (Caspase-3 (Homo sapiens)): 13.2%
inhibition [4]: 4.6%

CN1C(=O)/C(=C\c2cc(Br)cs2)c2ccccc21
inhibition [1]: 27.2%
inhibition [2]: 42.4%
inhibition [3]: 23%
inhibition (Caspase-3 (Homo sapiens)): 18%
inhibition [4]: 12.1%

CSc1ccccc1NC(=O)c1cc(C2CC2)on1
inhibition [1]: 34.7%
inhibition [2]: 28.3%
inhibition [3]: 62.8% (active)
inhibition (Caspase-3 (Homo sapiens)): 41.1%
inhibition [4]: 40%

Brc1ccc2nc(N3CCCC3)sc2c1
inhibition [1]: 83.5% (active)
inhibition [2]: 95.8% (active)
inhibition [3]: 102% (active)
inhibition (Caspase-3 (Homo sapiens)): 81.3% (active)
inhibition [4]: 38.6%

COCn1c(COc2ccccc2)nc2ccccc21
inhibition [1]: 39.7%
inhibition [2]: 39.5%
inhibition [3]: 76.4% (active)
inhibition (Caspase-3 (Homo sapiens)): 74.2% (active)
inhibition [4]: 56% (active)

O=C(OC1CCOC1=O)c1ccc(-c2nc3ccccc3s2)s1 (stereo not given)
inhibition [1]: 92.5% (active)
inhibition [2]: 95.8% (active)
inhibition [3]: 100% (active)
inhibition (Caspase-3 (Homo sapiens)): 96.3% (active)
inhibition [4]: 83.8% (active)

Cc1ccnc(NC(=O)c2ccoc2C)c1
inhibition [1]: 85.8% (active)
inhibition [2]: 88.9% (active)
inhibition [3]: 97.1% (active)
inhibition (Caspase-3 (Homo sapiens)): 95.6% (active)
inhibition [4]: 80.1% (active)

COc1ccc(C(=O)Nc2ccccc2C(=O)N/N=C/c2ccccc2OC)cc1
inhibition [1]: 4%
inhibition [2]: 43.4%
inhibition [3]: 52.6% (active)
inhibition (Caspase-3 (Homo sapiens)): 83.9% (active)
inhibition [4]: 15.2%

CC(=O)Nc1ccc(/C=N/NC(=O)c2cccs2)cc1
inhibition [1]: 31.2%
inhibition [2]: 34%
inhibition [3]: 78.5% (active)
inhibition (Caspase-3 (Homo sapiens)): 82.4% (active)
inhibition [4]: 58.1% (active)

Nc1ncc(-c2cc3ccccc3oc2=O)s1
inhibition [1]: 92.7% (active)
inhibition [2]: 92.8% (active)
inhibition [3]: 102% (active)
inhibition (Caspase-3 (Homo sapiens)): 94.6% (active)
inhibition [4]: 91.7% (active)

Cc1ccc(C(=O)O/N=C(\N)c2ccccn2)cc1Cl
inhibition [1]: 38.5%
inhibition [2]: 81.3% (active)
inhibition [3]: 27.2%
inhibition (Caspase-3 (Homo sapiens)): 53.7% (active)
inhibition [4]: 50.2% (active)

COc1ccc2nc(Nc3nc4cc5c(cc4s3)OCCO5)sc2c1
inhibition [1]: 20.4%
inhibition [2]: 63% (active)
inhibition [3]: 71.6% (active)
inhibition (Caspase-3 (Homo sapiens)): 31.8%
inhibition [4]: 24.3%

CSC1=N/C(=C\C=C\c2cccs2)C(=O)S1
inhibition [1]: 69.4% (active)
inhibition [2]: 75.6% (active)
inhibition [3]: 85.3% (active)
inhibition (Caspase-3 (Homo sapiens)): 68.1% (active)
inhibition [4]: 52.2% (active)

Fc1ccc2nc(N3CCCCC3)sc2c1
inhibition [1]: 7.7%
inhibition [2]: 78.8% (active)
inhibition [3]: 97.3% (active)
inhibition (Caspase-3 (Homo sapiens)): 80.5% (active)
inhibition [4]: 18.4%

CC(C)Cc1cc(C(=O)Nc2cc(Br)ccc2O)no1
inhibition [1]: 6%
inhibition [2]: 21.4%
inhibition [3]: 28.9%
inhibition (Caspase-3 (Homo sapiens)): 15.4%
inhibition [4]: 7.1%

CCOC(=O)/C(C#N)=C/c1ccc(N2CCCCC2)cc1
inhibition [1]: 25.6%
inhibition [2]: 34.1%
inhibition [3]: 65% (active)
inhibition (Caspase-3 (Homo sapiens)): 30.2%
inhibition [4]: 10.6%

CC(=O)N1C(=O)/C(=C2\SC(=S)N(NC(=O)c3ccc(O)cc3)C2=O)c2ccccc21
inhibition [1]: 25.6%
inhibition [2]: 79.1% (active)
inhibition [3]: 25.2%
inhibition (Caspase-3 (Homo sapiens)): 10.3%
inhibition [4]: 3.7%

COc1cccc(-c2nc3cc(C)ccc3o2)c1
inhibition [1]: 96.1% (active)
inhibition [2]: 99.2% (active)
inhibition [3]: 102% (active)
inhibition (Caspase-3 (Homo sapiens)): 96.9% (active)
inhibition [4]: 94.2% (active)

CN(CCO)c1ccc(/C=N/Nc2nncc3ccccc23)cc1
inhibition [1]: 98.7% (active)
inhibition [2]: 99.7% (active)
inhibition [3]: 103% (active)
inhibition (Caspase-3 (Homo sapiens)): 98.7% (active)
inhibition [4]: 93.4% (active)

O=C(Nc1sc2c(c1C(=O)O)CCC2)c1ccccc1F
inhibition [1]: 94.5% (active)
inhibition [2]: 96.2% (active)
inhibition [3]: 102% (active)
inhibition (Caspase-3 (Homo sapiens)): 96.3% (active)
inhibition [4]: 94.5% (active)

CCCCOc1ccc(-c2nnc(-c3ccco3)o2)cc1
inhibition [1]: 37.7%
inhibition [2]: 44.6%
inhibition [3]: 41.1%
inhibition (Caspase-3 (Homo sapiens)): 12.6%
inhibition [4]: 2%

Cc1cc(N=Nc2ccc3ccccc3c2)ccc1O
inhibition [1]: 98.3% (active)
inhibition [2]: 98.9% (active)
inhibition [3]: 102% (active)
inhibition (Caspase-3 (Homo sapiens)): 85.7% (active)
inhibition [4]: 76.6% (active)

CCCCCc1ccc(-c2ccc(C(=O)O)cc2)nc1
inhibition [1]: -2.1%
inhibition [2]: 54.7% (active)
inhibition [3]: 76.9% (active)
inhibition (Caspase-3 (Homo sapiens)): 9.2%
inhibition [4]: 63.9% (active)

Oc1ccccc1-c1cc(-c2ccc(Cl)cc2)n[nH]1
inhibition [1]: 93.9% (active)
inhibition [2]: 94.4% (active)
inhibition [3]: 99.9% (active)
inhibition (Caspase-3 (Homo sapiens)): 68.9% (active)
inhibition [4]: 75.2% (active)

CCSc1nnc(NC(=O)c2ccc(C)cc2)s1
inhibition [1]: 33.7%
inhibition [2]: 23.5%
inhibition [3]: 51.1% (active)
inhibition (Caspase-3 (Homo sapiens)): 27.1%
inhibition [4]: 2%

O=c1c(-c2ccccc2)coc2cc(O)ccc12
inhibition [1]: 61.7% (active)
inhibition [2]: 60.2% (active)
inhibition [3]: 88.2% (active)
inhibition (Caspase-3 (Homo sapiens)): 85.9% (active)
inhibition [4]: 74.8% (active)

O=C(Nc1ccc(C2CC2(Cl)Cl)cc1)c1cccc([N+](=O)[O-])c1 (stereo not given)
inhibition [1]: 57.6% (active)
inhibition [2]: 60.1% (active)
inhibition [3]: 87.5% (active)
inhibition (Caspase-3 (Homo sapiens)): 36.1%
inhibition [4]: 29.5%

Cc1[nH]n(-c2ccc([N+](=O)[O-])cc2)c(=O)c1C=NCCN1CCN(C(=O)c2ccccc2F)CC1
inhibition [1]: 20.7%
inhibition [2]: 17.1%
inhibition [3]: 3.9%
inhibition (Caspase-3 (Homo sapiens)): 37.1%
inhibition [4]: 49.3%

O=C(Nc1ccc(Cl)cc1)c1ccsn1
inhibition [1]: 49.7%
inhibition [2]: 46.8%
inhibition [3]: 78.1% (active)
inhibition (Caspase-3 (Homo sapiens)): 60.3% (active)
inhibition [4]: 51.9% (active)

C/C(=N\NC(=O)c1ccoc1C)c1ccccc1O
inhibition [1]: 38.5%
inhibition [2]: 36.8%
inhibition [3]: 80.7% (active)
inhibition (Caspase-3 (Homo sapiens)): 77.3% (active)
inhibition [4]: 63% (active)

O=C(Nc1ccccc1C(=O)Nc1ccncc1)c1ccc([N+](=O)[O-])cc1
inhibition [1]: 47.2%
inhibition [2]: 57.2% (active)
inhibition [3]: 85.4% (active)
inhibition (Caspase-3 (Homo sapiens)): 65.1% (active)
inhibition [4]: 10.6%

Cc1ccc(NC(=O)c2sccc2C)cc1[N+](=O)[O-]
inhibition [1]: 78% (active)
inhibition [2]: 77.5% (active)
inhibition [3]: 95.7% (active)
inhibition (Caspase-3 (Homo sapiens)): 81% (active)
inhibition [4]: 82.6% (active)

O=C(/C=C/c1ccco1)Nc1ccc(Oc2ccccc2)cc1
inhibition [1]: 51% (active)
inhibition [2]: 64.2% (active)
inhibition [3]: 89.4% (active)
inhibition (Caspase-3 (Homo sapiens)): 40.7%
inhibition [4]: 38.3%

COc1ccc(/C=C2/SC(=O)N(CCCCCC(=O)Nc3ccccc3C(=O)O)C2=S)cc1
inhibition [1]: -4.2%
inhibition [2]: 0.2%
inhibition [3]: 2.7%
inhibition (Caspase-3 (Homo sapiens)): -3.8%
inhibition [4]: 8.6%

CCCc1cc(=O)oc2c(C)c(OCC(=O)Nc3ccccn3)ccc12
inhibition [1]: 18.2%
inhibition [2]: 14.4%
inhibition [3]: 23.3%
inhibition (Caspase-3 (Homo sapiens)): 39.2%
inhibition [4]: 11.8%

Cc1nonc1C(=O)N/N=C/c1ccc(O)cc1
inhibition [1]: 99.5% (active)
inhibition [2]: 101% (active)
inhibition [3]: 103% (active)
inhibition (Caspase-3 (Homo sapiens)): 99.4% (active)
inhibition [4]: 66.2% (active)

COc1cccc(C(=O)Nc2nc3ccc(S(C)(=O)=O)cc3s2)c1
inhibition [1]: 4.4%
inhibition [2]: 86.4% (active)
inhibition [3]: 98.9% (active)
inhibition (Caspase-3 (Homo sapiens)): 89.2% (active)
inhibition [4]: 73.5% (active)

COc1ccc2occ(C(=O)c3ccc(N=C(C)N(C)C)cc3)c2c1
inhibition [1]: 44.8%
inhibition [2]: 42.5%
inhibition [3]: 73% (active)
inhibition (Caspase-3 (Homo sapiens)): 65.7% (active)
inhibition [4]: 51.3% (active)

Cc1[nH]n(C(N)=S)c(=O)c1N=Nc1ccc(Cl)cc1Cl
inhibition [1]: 81.4% (active)
inhibition [2]: 89.8% (active)
inhibition [3]: 93.3% (active)
inhibition (Caspase-3 (Homo sapiens)): 85.3% (active)
inhibition [4]: 38.9%

CCOc1ccc(C(=O)Nc2cccc(SC)c2)cc1
inhibition [1]: -21.9%
inhibition [2]: 80.1% (active)
inhibition [3]: 96.7% (active)
inhibition (Caspase-3 (Homo sapiens)): 76.3% (active)
inhibition [4]: 85.8% (active)

Oc1ccc(N=Nc2nccs2)c(O)c1
inhibition [1]: 82.3% (active)
inhibition [2]: 80.3% (active)
inhibition [3]: 93.9% (active)
inhibition (Caspase-3 (Homo sapiens)): 90.8% (active)
inhibition [4]: 82.8% (active)

C1=C(CCNc2ncnc3c2cnn3-c2ccccc2)CCCC1
inhibition [1]: 2%
inhibition [2]: 22%
inhibition [3]: -1.5%
inhibition (Caspase-3 (Homo sapiens)): 39.5%
inhibition [4]: -4.4%

O=c1oc2cc(O)ccc2cc1-c1ccc(F)cc1
inhibition [1]: 98.4% (active)
inhibition [2]: 99.7% (active)
inhibition [3]: 103% (active)
inhibition (Caspase-3 (Homo sapiens)): 98.2% (active)
inhibition [4]: 95.4% (active)

O=C(Nc1cccnc1Cl)c1cc(-c2ccccc2O)on1
inhibition [1]: 8.6%
inhibition [2]: 17.8%
inhibition [3]: 16.2%
inhibition (Caspase-3 (Homo sapiens)): 8%
inhibition [4]: 1.6%

O=C(OCc1ccccc1F)c1ccc2c(c1)OCCO2
inhibition [1]: 87.8% (active)
inhibition [2]: 88.5% (active)
inhibition [3]: 98.8% (active)
inhibition (Caspase-3 (Homo sapiens)): 74.5% (active)
inhibition [4]: 78.6% (active)

CC(=NCc1ccco1)c1c(C(F)(F)F)[nH]n(-c2nc3ccccc3s2)c1=O
inhibition [1]: 91.7% (active)
inhibition [2]: 91.9% (active)
inhibition [3]: 99.8% (active)
inhibition (Caspase-3 (Homo sapiens)): 98.1% (active)
inhibition [4]: 89.3% (active)

CC(C)N(C(=O)Cn1cc(SCC(=O)N2CCCC2)c2ccccc21)C(C)C
inhibition [1]: -29.2%
inhibition [2]: -18.1%
inhibition [3]: -8.3%
inhibition (Caspase-3 (Homo sapiens)): -6.3%
inhibition [4]: -6.7%

Brc1ccccc1C1Nc2cccc3cccc(c23)N1
inhibition [1]: -7.3%
inhibition [2]: 3.3%
inhibition [3]: -9.3%
inhibition (Caspase-3 (Homo sapiens)): 1.1%
inhibition [4]: 3.4%

O=C(Nc1ccccc1)c1ccc2c(c1)OCO2
inhibition [1]: 10.6%
inhibition [2]: 74.3% (active)
inhibition [3]: 93.9% (active)
inhibition (Caspase-3 (Homo sapiens)): 88.9% (active)
inhibition [4]: 54.8% (active)

O=C(Nc1cccc2ccccc12)c1onc2c1CCCC2
inhibition [1]: -4.7%
inhibition [2]: 75% (active)
inhibition [3]: 93.2% (active)
inhibition (Caspase-3 (Homo sapiens)): 78.6% (active)
inhibition [4]: 81.4% (active)
